Assay results: PubChem BioAssay AID1159580 (chemical genetic matrix, 2015)
Several values for one entry are separate records, joined by “and”; a condition that tells them apart may be missing. Equal entries are not always repeated. Screen size: about 5,500 compounds; about 2,000 (36%) were called active. Inconclusive results (about 18%) are left out. Cut-off read from the data, not from the text of the source: active = normalized growth mostly below about 0.91 (no sharp cut-off); inconclusive = no clear call, values can overlap the other calls; inactive = mostly above about 0.92. This is one part of the list.

Assay: chemical genetic growth profiling, strain panel (AID 1159580);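 note: tested at 20 µM; growth read once vehicle control cultures reached saturation at 30 °C; 1 = growth at the plate median or of vehicle wells; lower values mean less growth of the strain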
Details: S. cerevisiae deletion strains, growth OD

Measured: normalized growth

C=C1C2CC[C@@]3(C)[C@H](c4ccoc4)OC(=O)C[C@]13O[C@H]1CC(=O)C(C)(C)[C@H](C(O)C(=O)OC)[C@@]21C (some centres undefined)
inactive: locus YAL021C, strain ccr4, active compounds read low 1.06 | locus YAL026C, strain drs2, active compounds read low 0.995 | locus YAL030W, strain snc1, active compounds read low 0.995 | locus YBL061C, strain skt5, active compounds read low 0.985 | locus YBR009C, strain hhf1, active compounds read low 1.05 | locus YBR021W, strain FUR4, active compounds read low 0.993 | locus YBR023C, strain chs3, active compounds read low 1.01 | locus YBR171W, strain sec66, active compounds read low 0.994 | locus YBR229C, strain ROT2, active compounds read low 1 | locus YBR231C, strain swc5, active compounds read low 0.993 | locus YBR279W, strain paf1, active compounds read low 1 | locus YCL011C, strain gbp2, active compounds read low 1.02 | locus YCL016C, strain dcc1, active compounds read low 1.01 | locus YCL029C, strain bik1, active compounds read low 1.01 | locus YCL061C, strain MRC1, active compounds read low 1 | locus YCL069W, strain vba3, active compounds read low 0.997 | locus YCR088W, strain abp1, active compounds read low 0.999 | locus YDL005C, strain med2, active compounds read low 0.989 | locus YDL035C, strain GPR1, active compounds read low 1.01 | locus YDL040C, strain nat1, active compounds read low 0.998 | locus YDL074C, strain BRE1, active compounds read low 1.02 | locus YDL101C, strain DUN1, active compounds read low 1.01 | locus YDL134C, strain PPH21, active compounds read low 1.01 | locus YDL185W, strain tfp1, active compounds read low 1.01 | locus YDL192W, strain arf1, active compounds read low 1.01 | locus YDR001C, strain nth1, active compounds read low 1.02 | locus YDR069C, strain doa4, active compounds read low 0.99 | locus YDR101C, strain arx1, active compounds read low 0.994 | locus YDR137W, strain rgp1, active compounds read low 0.959 | locus YDR159W, strain sac3, active compounds read low 0.995 | locus YDR162C, strain NBP2, active compounds read low 1.02 | locus YDR195W, strain ref2 0.961 | locus YDR297W, strain sur2, active compounds read low 1.02 | locus YDR318W, strain mcm21, active compounds read low 1.01 | locus YDR334W, strain swr1, active compounds read low 0.997 | locus YDR335W, strain msn5, active compounds read low 1.01 | locus YDR388W, active compounds read low 1.01 | locus YDR392W, strain spt3, active compounds read low 0.958 | locus YDR502C, strain sam2, active compounds read low 1.02 | locus YEL003W, strain gim4, active compounds read low 1 | locus YEL037C, strain rad23, active compounds read low 1 | locus YEL061C, strain CIN8 (second series), active compounds read low 0.996 | locus YER015W, strain faa2, active compounds read low 1 | locus YER016W, strain bim1, active compounds read low 0.997 | locus YER110C, active compounds read low 1.01 | locus YER111C, strain swi4, active compounds read low 0.994 | locus YER155C, strain BEM2 (second series), active compounds read low 0.983 | locus YER155C, strain BEM2, active compounds read low 0.994 | locus YER167W, strain BCK2, active compounds read low 1.01 | locus YFR010W, strain ubp6, active compounds read low 0.976 | locus YGL078C, strain dbp3, active compounds read low 1.02 | locus YGL086W, strain mad1, active compounds read low 1.01 | locus YGL167C, strain pmr1, active compounds read low 1 | locus YGL173C, strain kem1, active compounds read low 1 | locus YGL227W, strain vid30, active compounds read low 0.991 | locus YGL240W, strain doc1, active compounds read low 0.989 | locus YGL248W, strain PDE1, active compounds read low 1.01 | locus YGL253W, strain hxk2, active compounds read low 0.99 | locus YGR078C, strain PAC10, active compounds read low 1.01 | locus YGR135W, strain pre9, active compounds read low 1.02 | locus YGR252W, strain gcn5, active compounds read low 1.01 | locus YHR013C, strain ard1, active compounds read low 1.01 | locus YHR027C, strain rpn1, active compounds read low 0.991 | locus YHR030C, strain SLT2, active compounds read low 0.963 | locus YHR079C, strain IRE1 (second series), active compounds read low 1.01 | locus YHR079C, strain IRE1, active compounds read low 0.98 | locus YHR094C, strain hxt1, active compounds read low 1.02 | locus YHR129C, strain ARP1, active compounds read low 1 | locus YHR142W, strain chs7, active compounds read low 1.01 | locus YHR200W, strain rpn10, active compounds read low 1.02 | locus YIL066C, strain RNR3, active compounds read low 1.02 | locus YIL073C, strain SPO22, active compounds read low 1.03 | locus YIL125W, strain kgd1, active compounds read low 1 | locus YIR030C, strain dcg1, active compounds read low 1.01 | locus YJL092W, strain hpr5, active compounds read low 1 | locus YJL095W, strain BCK1 (second series), active compounds read low 1.01 | locus YJL095W, strain BCK1, active compounds read low 1.02 and 0.96 | locus YJL115W, strain asf1, active compounds read low 0.995 | locus YJL129C, strain trk1, active compounds read low 0.976 | locus YJL134W, strain LCB3, active compounds read low 1.01 | locus YJL154C, strain vps35, active compounds read low 0.995 | locus YJL164C, strain tpk1, active compounds read low 1.03 | locus YJL166W, strain qcr8, active compounds read low 1.02 | locus YJL168C, strain set2, active compounds read low 1.01 | locus YJL187C, strain SWE1 (second series), active compounds read low 1.01 | locus YJL187C, strain SWE1, active compounds read low 1 | locus YJR043C, strain POL32, active compounds read low 0.999 | locus YJR066W, strain TOR1, active compounds read low 0.932 | locus YJR075W, strain HOC1, active compounds read low 1.01 | locus YKL009W, strain mrt4, active compounds read low 0.992 | locus YKL068W, active compounds read low 1.01 | locus YKL085W, strain MDH1 (second series), active compounds read low 1.01 | locus YKL085W, strain MDH1, active compounds read low 1.01 | locus YKL160W, strain elf1, active compounds read low 1.02 | locus YKL190W, strain CNB1, active compounds read low 1 | locus YKR001C, strain vps1, active compounds read low 1.01 | locus YKR026C, strain gcn3, active compounds read low 0.994 | locus YKR091W, strain srl3, active compounds read low 1 | locus YLL001W, strain dnm1, active compounds read low 0.969 | locus YLL026W, active compounds read low 1 | locus YLL041C, strain sdh2, active compounds read low 1 | locus YLR027C, strain aat2, active compounds read low 0.983 | locus YLR039C, strain RIC1, active compounds read low 1.05 | locus YLR058C, strain SHM2, active compounds read low 1.02 | locus YLR102C, strain apc9, active compounds read low 1.01 | locus YLR113W, strain HOG1, active compounds read low 1.01 | locus YLR221C, strain rsa3, active compounds read low 0.976 | locus YLR258W, strain gsy2, active compounds read low 1.01 | locus YLR262C, strain YPT6 (second series), active compounds read low 1.01 | locus YLR262C, strain YPT6, active compounds read low 1.02 | locus YLR268W, strain sec22, active compounds read low 1 | locus YLR320W, strain mms22, active compounds read low 0.982 | locus YLR342W, strain FKS1 (second series), active compounds read low 0.996 | locus YLR342W, strain FKS1, active compounds read low 0.99 | locus YLR357W, strain rsc2, active compounds read low 0.975 | locus YLR370C, strain arc18, active compounds read low 1.01 | locus YLR371W, strain rom2, active compounds read low 1.02 | locus YLR384C, strain iki3, active compounds read low 0.984 | locus YLR418C, strain cdc73, active compounds read low 1.02 | locus YML016C, strain PPZ1, active compounds read low 1.01 | locus YML032C, strain rad52, active compounds read low 1.01 | locus YML120C, strain ndi1, active compounds read low 1.01 | locus YML124C, strain tub3, active compounds read low 1.01 | locus YMR058W, strain fet3, active compounds read low 0.99 | locus YMR078C, strain ctf18, active compounds read low 1.02 | locus YMR125W, strain sto1, active compounds read low 0.983 | locus YMR129W, active compounds read low 0.998 | locus YMR205C, strain PFK2, active compounds read low 1.03 | locus YMR223W, strain ubp8, active compounds read low 1.01 | locus YMR231W, strain pep5, active compounds read low 0.998 | locus YMR307W, strain GAS1, active compounds read low 1.01 | locus YNL067W, strain RPL9B, active compounds read low 1.01 | locus YNL071W, strain lat1, active compounds read low 1.02 | locus YNL128W, strain TEP1, active compounds read low 1.01 | locus YNL153C, strain GIM3, active compounds read low 1.01 | locus YNL183C, strain NPR1, active compounds read low 0.945 | locus YNL209W, strain ssb2, active compounds read low 1.01 | locus YNL233W, strain BNI4, active compounds read low 1 | locus YNL248C, strain rpa49, active compounds read low 0.959 | locus YNL250W, strain rad50, active compounds read low 1 | locus YNL271C, strain bni1, active compounds read low 1.01 | locus YNL298W, strain CLA4, active compounds read low 1.01 | locus YNL307C, strain MCK1, active compounds read low 1.02 | locus YNL322C, strain KRE1 (second series), active compounds read low 1 | locus YNR049C, strain mso1, active compounds read low 0.995 | locus YNR052C, strain pop2, active compounds read low 1.01 | locus YOL006C, strain TOP1, active compounds read low 1.03 | locus YOL012C, strain htz1 1.49 | locus YOL147C, strain pex11, active compounds read low 1.01 | locus YOR001W, strain rrp6, active compounds read low 0.953 | locus YOR061W, strain CKA2, active compounds read low 1.01 | locus YOR069W, strain VPS5, active compounds read low 1.01 | locus YOR070C, strain gyp1, active compounds read low 0.99 | locus YOR080W, strain dia2, active compounds read low 1 | locus YOR083W, strain WHI5, active compounds read low 1.04 | locus YOR106W, strain vam3, active compounds read low 1.02 | locus YOR136W, strain idh2, active compounds read low 1.01 | locus YOR144C, strain elg1, active compounds read low 1 | locus YOR184W, strain ser1, active compounds read low 1.02 | locus YOR231W, strain MKK1, active compounds read low 0.983 | locus YOR265W, strain rbl2, active compounds read low 1.01 | locus YOR270C, strain vph1, active compounds read low 0.995 | locus YOR290C, strain snf2, active compounds read low 1.03 | locus YOR316C, strain cot1, active compounds read low 1.01 | locus YPL051W, strain arl3, active compounds read low 0.984 | locus YPL078C, strain atp4, active compounds read low 1.02 | locus YPL106C, strain sse1, active compounds read low 1.05 | locus YPL240C, strain hsp82, active compounds read low 0.998 | locus YPL256C, strain CLN2, active compounds read low 0.981 | locus YPR119W, strain clb2, active compounds read low 1.01 | locus YPR141C, strain kar3, active compounds read low 1 | locus YPR163C, strain tif3, active compounds read low 1.01 | locus YPR167C, strain met16, active compounds read low 1.01 | strain wtn01, active compounds read low 1
